From PubChem BioAssay
The source made the active and inactive calls.

Key:
[1] = tested on: Plasmodium falciparum Sir2 (PF13_0152, Sir2A); assay: pfSir2 binders on small-molecule microarrays, primary screen, biochemical, small-molecule microarray, 635 nm fluorescence (AID 1098); details: small-molecule microarray binding, fluorescence 635 nm; higher = more signal;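 also: score merges spot fluorescence intensity with its signal-to-noise ratio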
[2] = small-molecule microarray binders of probe aDKK1, primary screen, biochemical, biotinylated probe, 635/667 nm fluorescence (AID 1099); details: higher = more signal;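 also: score merges 667nm spot fluorescence with signal to noise across triplicate slides; reference of the scale not given here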
[3] = small-molecule microarray binders of probe aCHRDL2, primary screen, biochemical, biotinylated probe, 635/667 nm fluorescence (AID 1100); details: higher = more signal
[4] = splicing luciferase reporter signal modulators, primary screen, spliceosome inhibition project, cell-based, HEK293, splice +/- reporter (AID 1101); details: luminescence, 24 h, higher = more signal, called active from +8 up or from −8 down;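 also: HEK293 cells carrying a splicing-competent luciferase reporter gene; test concentration not given here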
[5] = biological target: Fibroblast growth factor 10 (Homo sapiens) (UniProt O15520); assay: FGF10 binders on small-molecule microarrays, primary screen, biochemical, small-molecule microarray, 635 nm fluorescence (AID 1102); details: FGF10 binding, fluorescence 635 nm, higher = more signal
Sequence of Fibroblast growth factor 10 (Homo sapiens) (O15520 whole entry, looked up): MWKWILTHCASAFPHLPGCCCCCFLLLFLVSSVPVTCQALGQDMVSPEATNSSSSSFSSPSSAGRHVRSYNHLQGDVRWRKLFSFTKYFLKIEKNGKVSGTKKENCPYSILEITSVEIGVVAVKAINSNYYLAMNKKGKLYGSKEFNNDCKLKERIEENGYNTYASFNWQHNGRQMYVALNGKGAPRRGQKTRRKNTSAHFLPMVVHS

[6] = tested on: glycogen synthase kinase-3 (GSK3A per assay name; protocol says GSK3B); assay: GSK3 binders on small-molecule microarrays, primary screen, biochemical, small-molecule microarray, 635 nm fluorescence, GSK3A (AID 1103); details: small-molecule microarray binding, fluorescence 635 nm; higher = more signal; also: the record names both GSK3A and GSK3B
[7] = biological target: Epidermal growth factor receptor (Homo sapiens) (UniProt P00533); assay: EGFR binders on small-molecule microarrays, primary screen, biochemical, small-molecule microarray, 635 nm fluorescence (AID 1104); details: EGFR binding, higher = more signal;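 also: score merges 667 nm emission intensity with spot signal to noise over triplicate slides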
Sequence of Epidermal growth factor receptor (Homo sapiens) (P00533 whole entry, looked up): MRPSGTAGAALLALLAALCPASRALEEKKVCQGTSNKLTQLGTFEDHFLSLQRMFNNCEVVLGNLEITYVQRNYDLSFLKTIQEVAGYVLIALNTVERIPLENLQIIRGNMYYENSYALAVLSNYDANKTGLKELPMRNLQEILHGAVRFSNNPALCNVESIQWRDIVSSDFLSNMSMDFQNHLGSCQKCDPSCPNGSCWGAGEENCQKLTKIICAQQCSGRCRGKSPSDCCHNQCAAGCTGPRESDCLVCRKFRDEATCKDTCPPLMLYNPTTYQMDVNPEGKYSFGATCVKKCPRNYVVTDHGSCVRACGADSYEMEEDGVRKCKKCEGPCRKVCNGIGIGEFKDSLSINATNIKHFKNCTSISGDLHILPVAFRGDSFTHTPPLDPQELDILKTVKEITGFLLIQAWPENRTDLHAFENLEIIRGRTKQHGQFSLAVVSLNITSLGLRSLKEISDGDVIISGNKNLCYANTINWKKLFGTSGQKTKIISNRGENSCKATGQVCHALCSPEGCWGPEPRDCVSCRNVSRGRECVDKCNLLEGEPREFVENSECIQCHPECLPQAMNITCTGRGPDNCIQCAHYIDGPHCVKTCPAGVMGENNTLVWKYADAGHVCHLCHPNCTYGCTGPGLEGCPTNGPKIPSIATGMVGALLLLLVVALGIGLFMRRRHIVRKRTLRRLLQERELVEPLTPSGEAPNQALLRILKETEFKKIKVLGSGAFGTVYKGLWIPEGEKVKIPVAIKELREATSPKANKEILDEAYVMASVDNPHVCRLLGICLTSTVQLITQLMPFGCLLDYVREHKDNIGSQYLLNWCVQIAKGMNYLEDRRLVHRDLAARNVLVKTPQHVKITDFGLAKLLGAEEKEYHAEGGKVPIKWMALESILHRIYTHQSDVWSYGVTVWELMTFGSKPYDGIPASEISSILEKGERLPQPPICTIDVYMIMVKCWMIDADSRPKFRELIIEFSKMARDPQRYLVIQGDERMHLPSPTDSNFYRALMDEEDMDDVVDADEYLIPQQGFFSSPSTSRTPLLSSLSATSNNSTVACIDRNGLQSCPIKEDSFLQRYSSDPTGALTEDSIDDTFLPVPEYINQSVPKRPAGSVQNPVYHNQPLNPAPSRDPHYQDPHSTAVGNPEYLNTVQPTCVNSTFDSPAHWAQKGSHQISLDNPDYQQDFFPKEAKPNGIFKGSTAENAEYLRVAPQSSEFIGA

[8] = biological target: Follistatin-related protein 3 (Homo sapiens) (UniProt O95633); assay: FSTL3 binders on small-molecule microarrays, primary screen, biochemical, small-molecule microarray, 635 nm fluorescence (AID 1105); details: FSTL3 binding, higher = more signal;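 also: score merges emission near 667 nm and signal to noise per printed spot across three slides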
Sequence of Follistatin-related protein 3 (Homo sapiens) (O95633 whole entry, looked up): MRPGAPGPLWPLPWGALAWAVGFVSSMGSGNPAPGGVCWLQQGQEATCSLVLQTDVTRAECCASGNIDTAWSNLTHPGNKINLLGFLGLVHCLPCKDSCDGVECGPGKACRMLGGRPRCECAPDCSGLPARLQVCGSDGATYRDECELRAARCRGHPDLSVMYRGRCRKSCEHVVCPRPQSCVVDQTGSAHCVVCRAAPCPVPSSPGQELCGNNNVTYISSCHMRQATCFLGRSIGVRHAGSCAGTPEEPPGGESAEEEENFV

[9] = biological target: Dickkopf-related protein 1 (Homo sapiens) (UniProt O94907); assay: DKK1 binders on small-molecule microarrays, primary screen, biochemical, small-molecule microarray, 635 nm fluorescence scan (AID 1106); details: DKK1 binding, higher = more signal;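 also: score merges emission near 667 nm with signal to noise over three replicate slides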
Sequence of Dickkopf-related protein 1 (Homo sapiens) (O94907 whole entry, looked up): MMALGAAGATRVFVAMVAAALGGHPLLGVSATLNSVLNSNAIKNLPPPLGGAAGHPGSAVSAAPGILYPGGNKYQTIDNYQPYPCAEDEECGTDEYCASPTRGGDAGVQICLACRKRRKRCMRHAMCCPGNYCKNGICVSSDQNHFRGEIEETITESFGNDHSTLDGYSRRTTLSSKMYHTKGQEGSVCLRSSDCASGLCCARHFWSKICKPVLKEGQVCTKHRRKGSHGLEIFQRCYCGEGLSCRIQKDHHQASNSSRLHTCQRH

[10] = tested on: Inhibin beta A chain (activin A); assay: INHBA (activin A) binders on microarrays, primary screen, biochemical, small-molecule microarray, 635 nm fluorescence scan (AID 1107); details: small-molecule microarray binding, higher = more signal;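 also: mouse activin A protein probed at 4.33 µg/mL on printed slides; score merges bound-protein fluorescence near 667 nm with spot signal-to-noise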

SMILES | composite z-score [1] | composite z-score [2] | composite z-score [3] | z-score [4] | composite z-score [5] | composite z-score [6] | composite z-score [7] | composite z-score [8] | composite z-score [9] | composite z-score [10]
COCCOC(=O)N1C(=O)[C@@]2(c3cc(C#Cc4ccc(OC)cc4)ccc31)[C@H](C(=O)N1CCN(c3ncccn3)CC1)[C@H]1C(=O)O[C@H](c3ccccc3)[C@H](c3ccccc3)N1[C@@H]2c1ccc(OCCO)cc1 | 0.593 | 0.61 | 0.628 | 0.688 (inactive) | 0.968 | 0.043 | 0.624 | 1.11 | 1.19 | 1.03
COCCOC(=O)N1C(=O)[C@@]2(c3cc(C#CC4(O)CCCCCC4)ccc31)[C@H](C(=O)N1CCN(c3ncccn3)CC1)[C@H]1C(=O)O[C@H](c3ccccc3)[C@H](c3ccccc3)N1[C@@H]2c1ccc(OCCO)cc1 | 1.4 | 0.0932 | -0.0616 | -0.702 (inactive) | 1.18 | 1.3 | 0.729 | 1.19 | 0.738 | 0.274
CC(C)[C@@H](OCc1ccccc1)[C@H](C)C=NOC[C@@H](C)[C@H](OCc1ccccc1)C(C)C | 0.556 | -0.319 | -0.552 | 0.741 (inactive) | 0.5 | -0.076 | 0.363 | 0.303 | 0.429 | -0.0094
CN1C(=O)C2C(C1=O)C1C=C(CCCO)C2C(c2ccc(CN3CCCC3)cc2)N1C (stereo not given) | -0.583 | -0.32 | -0.268 | -0.451 (inactive) | -0.684 | -0.0315 | -0.576 | -0.186 | 0.142 | 0.523
O=C(NN=C1C[C@@H](O)[C@@H](O)[C@@H]2[C@@H]3C(=O)N(c4cccc(Oc5ccccc5)c4)C(=O)[C@@H]3CC[C@H]12)OCc1ccccc1 | 0.373 | 0.0708 | 0.408 | 0.0933 (inactive) | -0.113 | -0.281 | 0.116 | -0.146 | -0.0924 | 0.242
CC(C)N1CC=CC23O[C@@H]4C=CCCOC(=O)C4[C@H]2C(=O)N(CCCCCCO)[C@@H]3C1=O (stereo not given in full) | 0.627 | -0.201 | 0.587 | 1.59 (inactive) | -1.03 | -1.13 | -1.13 | -1.22 | -1.59 | 0.12
C[C@@H](c1ccccc1)N1C(=O)[C@H]2[C@H]3[C@H](O)[C@H](O)CC(=NNC(=O)OCc4ccccc4)[C@H]3CC[C@H]2C1=O | -0.0979 | 0.24 | 0.794 | 0.373 (inactive) | 0.0359 | -0.354 | 0.191 | -0.461 | -0.415 | 0.0683
C#C[C@@H](CC)O[Si](C#Cc1ccc(Oc2ccccc2)cc1)(C(C)C)C(C)C | 0.301 | -0.137 | -0.225 | -1.17 (inactive) | 0.706 | 0.777 | 0.185 | 0.773 | 0.125 | 0.0324
COc1ccc(COC(=O)NN=C2C[C@@H](O)[C@@H](O)[C@@H]3[C@@H]4C(=O)N(c5ccc(F)cc5F)C(=O)[C@@H]4CC[C@@H]23)cc1 | 0.911 | 0.262 | 1.18 | 0.3 (inactive) | -0.665 | -1.53 | -0.076 | -0.267 | -0.69 | 0.532
O=C1C[C@@H](O)[C@@H](O)[C@@H]2[C@@H]3C(=O)N(c4cccc(Oc5ccccc5)c4)C(=O)[C@@H]3CC[C@@H]12 | 0.87 | -0.0115 | -0.464 | 0.0249 (inactive) | 0.806 | 0.655 | 0.387 | 0.925 | 0.987 | -0.0789
COCCCNC(=O)[C@@]1(Sc2ccc(C)cc2)CC(=O)N(Cc2ccccc2)[C@@H]1c1ccc(CO)cc1I | 0.179 | 0.996 | 1.31 | -0.606 (inactive) | -0.144 | -0.969 | -1.28 | -0.238 | -1.4 | 1.12
C[C@H]1CC[C@@H](C(=O)O)N[C@@H]1c1ccc(C#CCN(C)C)cc1 | 0.785 | -0.275 | -0.337 | -0.248 (inactive) | 0.425 | 0.429 | 0.44 | 0.481 | 0.33 | 0.222
CO[C@H]1COC(=O)CC=C[C@H](C)[C@@H](NS(=O)(=O)c2ccc(C)cc2)COC(=O)CC=C[C@@H]1C | 0.219 | -0.257 | -0.674 | -2.06 (inactive) | 0.582 | 0.528 | 0.853 | 0.579 | 0.761 | 0.257
CCCNC(=O)OC[C@H]1O[C@H](CCON=C2[C@H]3CCn4c(=O)n(-c5ccccc5)c(=O)n4[C@H]3[C@H](O)[C@@H]3O[C@H]23)C=C[C@@H]1Oc1ccc(OC)cc1 | 0.357 | -0.139 | -0.182 | -0.374 (inactive) | 0.2 | 0.343 | -0.0629 | 0.493 | 0.378 | 0.103
CC(C)[C@@H](OCc1ccccc1)[C@H](C)C=NO[C@H](C)c1cn([C@H](CO)Cc2ccccc2)nn1 | 0.45 | -0.25 | -0.566 | -0.652 (inactive) | 0.503 | 0.562 | 0.173 | 0.474 | 0.804 | -0.172
CCOC(=O)NN=C1C[C@@H](O)[C@@H](O)[C@@H]2[C@@H]3C(=O)N(C4CCCCC4)C(=O)[C@@H]3CC[C@H]12 | 0.253 | 0.135 | -0.0663 | 0.035 (inactive) | 0.38 | 0.518 | 0.416 | 0.333 | 0.701 | -0.341
C[C@@H]1C=CCC(=O)OC[C@H](C)C(=O)N[C@@H](C)C(=O)OC1 | 0.57 | -0.242 | -0.791 | -0.586 (inactive) | 0.336 | 0.252 | 0.282 | 0.413 | 0.814 | -0.658
